According to PubChem BioAssay AID1117319 (Southern Research Institute, 2015):
Where “and” joins values, the source holds several entries; their conditions need not be identical. Identical values can stand only once. The campaign covered roughly 260,000 compounds. About 1,500 (0.58%) were called active. Another 5% or so got no clear call; they are omitted.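 Rule for the calls: active = inhibition above a set limit at one or more doses, reproduced on every date tested; inconclusive = results disagree between test dates, or hit never tested in dose response; inactive = the rest.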 These entries were drawn from the full list. Results with a measured potency or affinity are listed apart.

Molecular target: Virion infectivity factor (Human immunodeficiency virus type 1 group M subtype B (isolate BH10)) + Virion infectivity factor (Human immunodeficiency virus type 1 group M subtype B (isolate BRU/LAI)) + Virion infectivity factor (Human immunodeficiency virus type 1 group M subtype B (isolate PCV12)) + Virion infectivity factor (Human immunodeficiency virus type 1 group M subtype B (isolate HXB2)) + DNA dC->dU-editing enzyme APOBEC-3G (Homo sapiens) (UniProt P69720+P69721+P69722+P69723+Q9HC16)
Assay: inhibitors of Vif binding to APOBEC3G peptide, primary screen, biochemical, TR-FRET, GST-Vif 1-94, biotin-A3G peptide, dose response retest (AID 1117319);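 note: Vif residues 1-94 fused to GST binding biotinylated APOBEC3G peptide 110-148; 0% = full assay without inhibitor and 100% = GST in place of GST-Vif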
Conditions: stronger effect = higher value

inhibition, inactive:
COc1ccc(OC)c(NC(=O)CNC(=O)Cn2c(C)cc3ccccc3c2=O)c1 7.41%
O=C(c1ccco1)N1CCN(C(=O)C2Cc3ccccc3CN2S(=O)(=O)c2ccc(F)cc2)CC1 (stereo unspecified) -4.72%
CN(Cc1cccc2cnccc12)C(=O)c1cc(COc2ccc(F)cc2F)on1 -7.76%
COc1cccc(CN2CCN(Cc3cccc4c3OCO4)CC2CCO)c1 (stereo unspecified) -2.33%
CCOC(=O)C(C(=O)NCc1ccc(F)cc1)c1ncc(C(F)(F)F)cc1Cl (stereo unspecified) 5.68%
Nc1ncnc(Nc2cc(C(F)(F)F)cc(C(F)(F)F)c2)n1 11%
COc1ccc(C(=O)N/C(=C/c2cccnc2)C(=O)N2CCCCCC2)cc1OC 2.36%
COc1ccccc1C(=O)N/C(=C\c1ccc(Br)cc1)C(=O)NCCC(=O)O -1.86%
Cc1oc(/N=C/c2ccc(O)cc2O)c(C#N)c1C -3.01%
Cc1oc(/N=C/c2ccccc2O)c(C#N)c1C 6.98%
Clc1cccc(C2=NOC(c3nnc(-c4ccccc4)o3)C2)c1 (stereo unspecified) -9.96%
Cc1cc(C)c(OCCNC(=O)c2ccccc2Sc2ccccc2C#N)c(C)c1 -2.47%
CC(=O)Oc1ccc(N2C(=O)C3C4C=CC(O4)C3C2=O)cc1 (stereo unspecified) -0.5%
CCC(C)NC(=O)c1ccc2c(SCC(=O)O)c3c(nc2c1)CCCC3 (stereo unspecified) 7.55%
CCOC(=O)C1CCN(C(=O)c2ccc3c(SCC(=O)O)c4c(nc3c2)CCCC4)CC1 -8.86%
O=C(O)CSc1c2c(nc3cc(C(=O)N4CCCC4)ccc13)CCCC2 4.71%
CCCN(C(=O)c1ccc2c(SCC(=O)O)c3c(nc2c1)CCC3)c1cccc(C)c1 18.7%
COc1cccc(/C=C2\SC(=S)N(CC(=O)N(C)C3CCS(=O)(=O)C3)C2=O)c1 (stereo unspecified) 3.59%
Cc1c(Cl)cccc1Nc1nc(N)nc(CSC(=S)N2CCOCC2)n1 0.88%
NS(=O)(=O)c1ccc(CCNS(=O)(=O)c2ccccc2)cc1 22.8%
O=C(CSc1ccc2nnc(-c3ccncc3)n2n1)Nc1nccs1 -1.26%
O=S(=O)(NCCN1CCCC1)c1ccc(C(F)(F)F)cc1 1.25%
N#Cc1c(-c2ccccc2)cc(-c2ccccc2)[nH]c1=O -8.66%
COc1ccc(-c2cc(C(F)(F)F)c(C#N)c(=O)[nH]2)cc1 -2.26%
Cc1cc(-c2ccccc2)[nH]c(=O)c1C#N -1.26%
N#Cc1c(-c2cccc(Br)c2)cc(-c2ccco2)[nH]c1=O 15.1%
COC(=O)c1ccc(NC(=S)N2CCN(Cc3ccccc3)CC2)cc1 10.9%
O=C(c1ccc(COc2ccc3ccccc3c2)o1)N1N=C(C(F)F)CC1(O)C(F)F (stereo unspecified) -0.12%
COc1cc2[nH]c(=S)nc(NCc3ccc(C)cc3)c2cc1OC -6.65%
O=C1C(O)=CC(=C(c2ccccc2)c2ccccc2)c2ccccc21 15.1%
Cc1ccc2c(CC(=O)OCc3csc(C)n3)coc2c1 11.1%
COc1cccc(OC)c1C(=O)OCC(=O)NCC(C)C 14.3%
CCC1(C)N([O-])C(C)=C(c2ccccc2)[N+]1=O (stereo unspecified) 4.55%
CC1(C)N([O-])C2=C(CCCC2)[N+]1=O 4.01%
CCc1ccc(N(C(=O)c2csnn2)C(C(=O)NC(C)(C)C)c2ccccn2)cc1 (stereo unspecified) 0.91%
O=C(c1n[nH]c(=O)c2ccccc12)N1CCN(Cc2ccc3c(c2)OCO3)CC1 4.07%
CCN(CC(=O)Nc1c(F)cccc1F)C(=O)c1ccc(N2CCCC2=O)cc1 -13.8%
CCOC(=O)c1csc(NC(=O)c2cc3ccccc3o2)n1 0.78%
Cc1csc(NC(=O)c2cc3ccccc3o2)n1 0.57%
Cc1ccc(OCC(=O)NCc2ccc3c(c2)OCO3)c([N+](=O)[O-])n1 8.23%
CC(C)C(=O)Nc1nnc(Cc2ccccc2)s1 -2.22%
CNC(=O)CC12CC3CC(CC(C3)C1)C2 6.4%
CCN1CCC(=NNC(=O)c2ccco2)CC1 5.57%
CCOP(=O)(OCC)c1nc(-c2cccc([N+](=O)[O-])c2)oc1N1CCCCC1 5.71%
Cc1cc(C(=O)CSc2nnnn2C)c(C)n1CCc1ccc(F)cc1 15.4%
COc1ccc(CCn2c(C)cc(C(=O)CSc3nnnn3C)c2C)cc1 26.9%
CNC(=O)c1sccc1SCc1c(Cl)cccc1Cl -1.14%
CC1=C(C(=O)OCC(Cl)(Cl)Cl)N2C(=O)C(NC(=O)Cc3ccccc3)C2SC1 (stereo unspecified) 67.2%
Cc1nnc(SCC2=C(C(=O)O)N3C(=O)C(NC(=O)Cc4ccccc4)C3SC2)s1 (stereo unspecified) 7.27%
COc1ccccc1N1CC(C(=O)OCc2nc(N)nc(Nc3ccccc3)n2)CC1=O (stereo unspecified) 15.4%
CC1(C(=O)N2CCOCC2)CCCCC1 -0.21%
Cc1cc(C)cc(OCC(=O)Nc2cc(C)on2)c1 0.63%
CCn1c(CNC(=O)c2cccc(C)c2)nnc1SCC(=O)NC1=NCCS1 -12%
CCCNS(=O)(=O)c1ccc(OCC(=O)N2CCC(C(=O)OCC)CC2)cc1 -4.14%
CCOC(=O)N1CCN(C(=O)COc2ccc(S(=O)(=O)NC(C)C)cc2)CC1 -4.61%
O=C(Nc1ccc2c(c1)OCCO2)c1ccc(Cl)cc1 -3.98%
CC(=O)c1cc2c(cc1NC(=O)c1cccc(S(=O)(=O)N3CCN(C)CC3)c1)OCO2 -12.7%
C/C(=N\NC(=O)c1ccc(=O)[nH]n1)c1cccnc1 3.66%
COc1ccc(-c2csc(COC(=O)C(C)(C)C)n2)cc1 -3.51%
CC(C)(C)C(=O)OCc1nc(-c2ccc(Cl)cc2)cs1 -5.87%
N#C/C(=C\c1ccc(-c2cccc([N+](=O)[O-])c2)o1)C(=O)Nc1nc(-c2cccs2)cs1 3.46%
Cc1cccc(NC(=O)CN(C)S(=O)(=O)c2cccc3cccnc23)c1 2.4%
Cc1cc(C#N)c(C)c(SCc2[nH]nc3c2C(c2ccccc2)C(C#N)=C(N)O3)n1 (stereo unspecified) 7.14%
COC(=O)c1ccccc1NC(=O)CN1CCC(C)CC1 26.5%
Cc1c(NC2=C(Cl)C(=O)N(c3ccccc3)C2=O)c(=O)n(-c2ccccc2)n1C 6.24%
COCCN(C(=O)COC(=O)CSc1cc(C)ccc1C)c1c(N)n(Cc2ccccc2)c(=O)[nH]c1=O -5.52%
CC(=O)Nc1ccc2c(c1)OCCO2 -3.04%
CC(=O)Nc1ccc2c(c1)OCCOCCOc1cc(NC(C)=O)ccc1OCCOCCOCCO2 30.1%
COc1ccc(-n2cccc2/C=C/[N+](=O)[O-])cc1 20.8%
O=C(O)c1cccc(-n2cccc2C=C2C(=O)c3ccccc3C2=O)c1 29.9%
CC(C)[C@H](NC(=O)OCc1ccccc1)C(=O)OCC(=O)N1CCN(c2ccc(F)cc2)CC1 -1.08%
CCNc1nc(ON=C(C)C)nc(N(C)C)n1 -7.57%
CCC(C)NC(=O)c1ccc(CSCc2ccccc2Cl)o1 (stereo unspecified) 2.45%
COc1ccc(OC)c(Nc2nc(-c3sc(N)nc3C)cs2)c1 7.55%
COc1ccc(OC)c(Nc2nc(-c3cccs3)cs2)c1 3.68%
Cc1ccc(C2/C(=C(\O)c3ccc4c(c3)OCCO4)C(=O)C(=O)N2CC2CCCO2)cc1 (stereo unspecified) -0.97%
COc1ccc(/C(C)=N/NC(=O)CNC(=O)c2cccnc2)c(OC)c1 3.46%
COc1ccc(OC)c(NC(=O)NC2CCCCCCC2)c1 -6.56%
COc1ccccc1C(=O)N1CCCC(c2nc(-c3cc(OC)c(OC)c(OC)c3)no2)C1 (stereo unspecified) -8.18%
CCOC(=O)C1=C(C)N=c2s/c(=C/c3ccccc3)c(=O)n2C1c1ccc(OC)c(OC)c1 (stereo unspecified) 1.78%
COc1ccc(C2C(C(C)=O)=C(C)N=c3s/c(=C\c4ccco4)c(=O)n32)c(OC)c1 (stereo unspecified) 31.2%
CC1=C(C(=O)Nc2ccccc2)C(c2ccc(C)o2)n2c(s/c(=C/c3ccccc3)c2=O)=N1 (stereo unspecified) 12.7%
CC1=C(C(=O)Nc2ccccc2C)C(c2ccc(C)o2)n2c(s/c(=C/c3ccccc3)c2=O)=N1 (stereo unspecified) 29.2%
CCOC(=O)C1=C(c2ccccc2)N=c2s/c(=C\c3cccc(O)c3)c(=O)n2C1c1cccs1 (stereo unspecified) -2.23% and -5.42%
CCOC(=O)C1=C(c2ccccc2)N=c2s/c(=C\c3ccc(O)cc3)c(=O)n2C1c1cccs1 (stereo unspecified) -10.4%
COc1cccc(CNC(=O)CSCc2cnn(-c3ccccc3)c2-n2cccc2)c1 2.53% and 7.19%
CC(=O)c1cnc2n(c1=O)CCS2 -2.48%
COc1ccc(C(CC(=O)c2ccc(C)cc2)C(C#N)C#N)cc1OC (stereo unspecified) -6.99%
O=C(O)CCCNC(=O)OCc1ccccc1 -2.72%
CC1CCN(S(=O)(=O)c2ccc(S(=O)(=O)NCC3COCCO3)cc2)CC1 (stereo unspecified) 8.23%
CCNS(=O)(=O)c1ccc(CCC(=O)O)cc1 -1.11%
